Composite z-score and z-score data for four compounds are collected here from PubChem BioAssay.

Assay [1] has as its system Wnt5a (protein binding on small-molecule microarray). The experiment in a line: Wnt5a binders on small-molecule microarray, primary screen, biophysical, 635/667 nm fluorescence (AID 1142).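 Also: fluorescence read at 667 nm with signal to noise per printed feature.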 The note with it: 635 nm fluorescence, higher = more signal.
A short description of assay [2]: cell viability in Huh7 cells, primary screen, cytotoxicity control for HCV replication inhibitor project, CellTiter-Glo luminescence, basal, 48 h (AID 1143).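 Also: Huh7 hepatoma cells carrying a hepatitis C replication reporter with no stimulus; test concentration not given here.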 As to conditions: Huh7 HCV replicon, higher = more signal, called active from +8 up or from −8 down. On the technique in general: In ATP-based viability assays light output follows the ATP content of the culture.

Assay [3] in a line: P. aeruginosa biofilm formation inhibitors, primary screen, PAO1 strain, BacTiter-Glo luminescence, LB-PBS (AID 1144). As to conditions: 12 h, higher = more signal.
Assay [4] is described as follows: CREB reporter modulators without forskolin, primary screen, cell-based, PC12, CRE-LacZ reporter, unstimulated (AID 1145). As to conditions: no forskolin, luminescence, 4.5 h, higher = more signal, called active from +8 up or from −8 down.
Assay [5] can be described thus: CREB reporter modulators under forskolin, primary screen, cell-based, PC12, CRE-LacZ reporter, forskolin-stimulated (AID 1146).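 Also: PC12 cells with 6xCRE LacZ reporter stimulated by forskolin 10 µM; beta-galactosidase reporter signal reflecting CREB driven transcription.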 As to conditions: luminescence, 4.5 h, higher = more signal, called active from +8 up or from −8 down.
For assay [6], the target named is Streptavidin (Streptomyces avidinii) (UniProt P22629). The experiment in a line: streptavidin binders on small-molecule microarray, primary screen, artefact control for SMM compound annotation, biophysical, 635/667 nm fluorescence (AID 1147).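 Also: signal reflects streptavidin binding to arrayed compounds as a control protein.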 The note with it: streptavidin binding, higher = more signal.
Chain of Streptavidin (Streptomyces avidinii) (P22629 whole entry, looked up): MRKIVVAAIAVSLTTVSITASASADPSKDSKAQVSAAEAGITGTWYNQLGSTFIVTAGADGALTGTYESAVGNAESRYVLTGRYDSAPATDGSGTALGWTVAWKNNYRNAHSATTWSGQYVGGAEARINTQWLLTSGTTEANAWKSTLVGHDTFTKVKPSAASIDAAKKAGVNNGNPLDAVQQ
The nature of assay [7]: small-molecule binders of probe aInhba, primary screen, biochemical, small-molecule microarray, 635/667 nm fluorescence (AID 1148).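 Also: score merges 667nm spot fluorescence with signal-to-noise for antibody binding to printed compounds.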 As to conditions: higher = more signal.
Assay [8] concerns the target Torsin-1A (Homo sapiens) (UniProt O14656). The experiment in a line: torsin A binders from cell lysate, primary screen, small-molecule microarray, wild-type, 635/667 nm (AID 1149). The note with it: COS7 hTOR1A-WT lysate, 635 nm fluorescence, higher = more signal.
Assay [9] shares this target. The experiment in a line: small-molecule binders of mutant TOR1A in lysate, primary screen, cell lysate, small-molecule microarray, COS7 lysate, 635/667 nm fluorescence (AID 1150).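 Also: score pools 667 nm emission and signal to noise measuring lysate protein binding.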 The note with it: COS7 hTOR1A mutant lysate, 635 nm fluorescence, higher = more signal.
The test system of assay [10] is Sonic hedgehog protein (Shh). The experiment in a line: small-molecule binders of Shh protein, primary screen, biochemical, small-molecule microarray, 635/667 nm fluorescence (AID 1151).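 Also: Shh protein binding to compounds spotted on small-molecule microarray slides; score combines spot fluorescence intensity with signal-to-noise across triplicate slides.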 The note with it: small-molecule microarray binding, 635 nm fluorescence; higher = more signal.
Assay [11] is described as follows: E. coli DRC41 culture turbidity changes, primary screen, E. coli filamentation inducer project, strain DRC41, OD650, 48 h (AID 1152).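 Also: E. coli MC1000 strain DRC41 lacking acrAB efflux pump and sulA.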 As to conditions: E. coli DRC41 (acrAB sulA), higher = more signal, called active from +8 up or from −8 down.
The nature of assay [12]: small-molecule binders of probe aLefty1, primary screen, biochemical, small-molecule microarray, 635/667 nm fluorescence (AID 1153).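 Also: score merges spot fluorescence with signal-to-noise ratio from the scanned slide images.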 As to conditions: higher = more signal.
The nature of assay [13]: PSAC antagonists in infected red cells, primary screen, cell-based, P. falciparum Indochina, OD700, 1 h (AID 1154). As to conditions: P. falciparum Indochina infected RBC osmotic lysis, higher = more signal, called active from +8 up or from −8 down.
A short description of assay [14]: PSAC antagonists in infected red cells, primary screen, cell-based, P. falciparum Indochina, OD700, 2 h (AID 1155).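 Also: lysis reports solute entry through the parasite surface anion channel PSAC; channel blockers reduce lysis of infected cells.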 The note with it: P. falciparum Indochina infected erythrocytes, osmotic lysis OD700; higher = more signal, called active from +8 up or from −8 down.
Assay [15] in a line: osmotic lysis modulators in infected erythrocytes, primary screen, PSAC antagonist project, cell-based, P. falciparum Indochina, OD700, 3 h (AID 1156). As to conditions: higher = more signal, called active from +8 up or from −8 down.
The nature of assay [16]: PSAC antagonists in infected red cells, primary screen, cell-based, P. falciparum Indochina, OD700, 18 h (AID 1157). As to conditions: P. falciparum Indochina infected erythrocytes, osmotic lysis OD700, 18 h; higher = more signal, called active from +8 up or from −8 down.
Assay [17] can be described thus: modulators of S6 phosphorylation in cells, primary screen, cell-based, A549, cytoblot, luminescence, serum-stimulated (AID 1158).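 Also: serum-stimulated A549 lung adenocarcinoma cells; signal is phosphorylated S6 detected by cytoblot immunostaining with HRP secondary.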 The note with it: A549 phospho-S6 cytoblot, 5 h, higher = more signal.
Assay [18] concerns the target NADPH oxidase 2 (Homo sapiens) (UniProt P04839). The experiment in a line: NOX2-dependent H2O2 signal modulators, primary screen, NOX inhibitor project, cell-based, HEK293-NOX2, PMA-stimulated, Amplex Red fluorescence (AID 1159). Also: test concentration not given here. The note with it: 45 min, higher = more signal, called active from +8 up or from −8 down.
For assay [19], the target named is NADPH oxidase 4 (Homo sapiens) (UniProt Q9NPH5). The experiment in a line: NOX4-dependent H2O2 signal modulators, primary screen, NOX inhibitor project, cell-based, HEK293-NOX4, tetracycline-induced, Amplex Red fluorescence (AID 1160). The note with it: 45 min, higher = more signal, called active from +8 up or from −8 down.
Chain of NADPH oxidase 4 (Homo sapiens) (Q9NPH5 whole entry, looked up): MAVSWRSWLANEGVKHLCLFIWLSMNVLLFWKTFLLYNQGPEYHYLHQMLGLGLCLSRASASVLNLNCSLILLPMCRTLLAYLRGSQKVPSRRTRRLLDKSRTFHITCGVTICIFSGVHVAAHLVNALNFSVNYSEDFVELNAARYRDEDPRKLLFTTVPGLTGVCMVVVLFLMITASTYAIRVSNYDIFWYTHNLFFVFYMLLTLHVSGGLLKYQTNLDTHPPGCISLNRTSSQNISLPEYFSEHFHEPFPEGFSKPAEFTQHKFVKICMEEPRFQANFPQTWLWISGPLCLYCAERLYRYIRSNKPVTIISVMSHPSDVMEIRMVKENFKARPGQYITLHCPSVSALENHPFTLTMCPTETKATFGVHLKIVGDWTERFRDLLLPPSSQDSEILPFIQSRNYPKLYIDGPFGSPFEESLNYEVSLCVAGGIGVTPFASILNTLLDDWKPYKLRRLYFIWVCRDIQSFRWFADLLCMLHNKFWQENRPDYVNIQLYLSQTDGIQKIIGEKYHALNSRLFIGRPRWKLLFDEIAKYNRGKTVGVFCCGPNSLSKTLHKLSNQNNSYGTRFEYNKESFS
Assay [20] has as its target NADPH oxidase 5 (Homo sapiens) (UniProt Q96PH1). The experiment in a line: NOX5-dependent H2O2 signal modulators, primary screen, NOX inhibitor project, cell-based, HEK293-NOX5, Amplex Red fluorescence (AID 1161). As to conditions: HEK293-NOX5, ionomycin, 45 min, higher = more signal.

Activity calls are given as the source filed them. Unless noted, no rule for the calls is given here.

Chain of Torsin-1A (Homo sapiens) (O14656 whole entry, looked up): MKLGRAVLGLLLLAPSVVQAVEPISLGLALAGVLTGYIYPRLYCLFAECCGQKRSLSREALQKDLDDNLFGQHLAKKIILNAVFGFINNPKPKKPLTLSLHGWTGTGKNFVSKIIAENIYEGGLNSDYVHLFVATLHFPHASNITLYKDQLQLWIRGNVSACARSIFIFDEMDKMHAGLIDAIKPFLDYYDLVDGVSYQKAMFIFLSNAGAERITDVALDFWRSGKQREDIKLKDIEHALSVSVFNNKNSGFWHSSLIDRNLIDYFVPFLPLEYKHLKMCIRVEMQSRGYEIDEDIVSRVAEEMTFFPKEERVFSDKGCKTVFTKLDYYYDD
Chain of NADPH oxidase 2 (Homo sapiens) (P04839 whole entry, looked up): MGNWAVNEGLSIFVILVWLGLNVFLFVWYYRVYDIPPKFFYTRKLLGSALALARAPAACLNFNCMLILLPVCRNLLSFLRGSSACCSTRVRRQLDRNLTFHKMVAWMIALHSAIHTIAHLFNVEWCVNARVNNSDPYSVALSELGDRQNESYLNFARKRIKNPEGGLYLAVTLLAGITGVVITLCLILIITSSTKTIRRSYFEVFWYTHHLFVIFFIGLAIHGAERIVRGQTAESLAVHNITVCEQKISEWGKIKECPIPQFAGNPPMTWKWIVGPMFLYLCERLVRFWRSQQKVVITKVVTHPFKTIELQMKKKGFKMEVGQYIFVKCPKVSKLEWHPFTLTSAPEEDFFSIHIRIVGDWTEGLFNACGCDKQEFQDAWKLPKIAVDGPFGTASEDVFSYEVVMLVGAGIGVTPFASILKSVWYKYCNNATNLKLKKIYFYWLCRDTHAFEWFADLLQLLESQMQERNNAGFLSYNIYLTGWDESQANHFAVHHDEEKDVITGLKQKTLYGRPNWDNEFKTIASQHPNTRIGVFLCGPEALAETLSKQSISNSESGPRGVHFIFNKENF
Chain of NADPH oxidase 5 (Homo sapiens) (Q96PH1 whole entry, looked up): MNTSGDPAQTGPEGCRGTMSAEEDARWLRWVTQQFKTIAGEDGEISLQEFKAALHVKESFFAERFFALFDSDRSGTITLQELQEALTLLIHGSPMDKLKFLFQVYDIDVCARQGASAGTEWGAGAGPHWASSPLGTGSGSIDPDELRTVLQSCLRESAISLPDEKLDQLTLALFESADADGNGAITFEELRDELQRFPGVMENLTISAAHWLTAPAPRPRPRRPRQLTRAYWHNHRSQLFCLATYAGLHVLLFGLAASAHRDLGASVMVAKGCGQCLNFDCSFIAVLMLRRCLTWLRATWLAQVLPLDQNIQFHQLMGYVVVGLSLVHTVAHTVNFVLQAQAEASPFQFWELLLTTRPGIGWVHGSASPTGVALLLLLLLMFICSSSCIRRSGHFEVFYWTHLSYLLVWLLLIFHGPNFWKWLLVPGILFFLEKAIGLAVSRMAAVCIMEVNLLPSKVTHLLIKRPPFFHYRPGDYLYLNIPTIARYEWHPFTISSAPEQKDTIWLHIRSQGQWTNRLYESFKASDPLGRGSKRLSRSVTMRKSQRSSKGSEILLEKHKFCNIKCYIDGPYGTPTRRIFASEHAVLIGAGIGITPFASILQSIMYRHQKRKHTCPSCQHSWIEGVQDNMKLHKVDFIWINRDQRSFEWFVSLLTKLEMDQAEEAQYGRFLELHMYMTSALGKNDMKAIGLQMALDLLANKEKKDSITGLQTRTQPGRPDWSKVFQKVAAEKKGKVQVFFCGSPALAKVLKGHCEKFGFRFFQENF

Turning to `CN(C)CCCC[C@@H]1NC(=O)[C@@H]2C[C@H](C(=O)NCCCCCN)[C@H](c3cccc(OCCO)c3)N2C1=O`, the composite z-score is 0.132 in [1]; 0.909 in [6]; -0.101 in [7]; 0.433 in the assay with Torsin-1A (Homo sapiens) [8]; 0.0162 in the assay with Torsin-1A (Homo sapiens) [9]; 1.58 in assay [10]. The same compound registered a composite z-score in assay [12] of 0.25. Also, the z-score was -0.716 (inactive) in assay [2]; -0.241 (inactive) in [3]; -0.118 (inactive) in [4]; -0.469 (inactive) in [5]; 2.96 (inactive) in assay [11]; 1.11 (inactive) in assay [13]. The z-score in [14] was -0.469 (inactive); in assay [15], -1.52 (inactive); in [16], -2.07 (inactive); in [17] it was 2.77; in assay [18], 0.635 (inactive); in assay [19], 0.585 (inactive). Moreover, in [20], the z-score was determined as 1.57.

Take `COc1ccc(NN2C(C(O)c3ccc(I)cc3)C=CC3C(=O)N(C4CCCCC4)C(=O)C32)cc1` (stereo not given): the composite z-score in assay [1] is 0.404; in assay [6], 1.34; in assay [7], 0.253; with Torsin-1A (Homo sapiens) [8] it was 0.237; in the assay with Torsin-1A (Homo sapiens) [9] it was 0.51; in assay [10], 1.3. The composite z-score in assay [12] was determined as 0.425. Further, the z-score in [2] was -1.7 (inactive); in [3] it was -2.03 (inactive); in assay [4] it was 0.435 (inactive); in assay [5] it was -0.469 (inactive); in assay [11], -0.111 (inactive); in assay [13] it was 3.84 (inactive). Also, the z-score in [14] was 1.16 (inactive); in assay [15], -0.0985 (inactive); in [16], 0.706 (inactive); in assay [17], -0.569; in assay [18], 0.0194 (inactive); in assay [19], -0.672 (inactive). In addition, the z-score in assay [20] was -1.16.

As for `COc1ccc([Si](C)(C)[C@@H]2[C@@H](CC(=O)N3CCC[C@H]3CO)O[C@]3(C(=O)N(Cc4cccc(N5CCCCC5=O)c4)c4ccccc43)[C@H]2C)cc1`, the composite z-score in assay [1] was -0.104; in assay [6], -0.164; in assay [7], -0.176; with Torsin-1A (Homo sapiens) [8], 0.594; with Torsin-1A (Homo sapiens) [9], 0.81; in assay [10], 1.68. The compound also registered a composite z-score in assay [12] of 0.0046. Further, the z-score in assay [2] is -2.77 (inactive); in assay [3] it was -0.331 (inactive); in assay [4] it was 0.105 (inactive); in [5], -0.95 (inactive); in assay [11], 0.422 (inactive); in [13], 3.85 (inactive). The z-score in [14] is 1.23 (inactive); in assay [15], -1.02 (inactive); in [16], 0.278 (inactive); in [17] it was 0.067; in assay [18], 2.88 (inactive); in [19] it was 1.64 (inactive). Also, the z-score in [20] is 4.73.

As to `CC(C)[Si](C#CCCc1ccccc1)(O[C@H](c1ccccc1)c1cn(Cc2ccccc2)nn1)C(C)C`, the composite z-score in assay [1] was 0.21; in assay [6], 1.61; in [7], -0.179; with Torsin-1A (Homo sapiens) [8] it was 0.5; with Torsin-1A (Homo sapiens) [9] it was 0.484; in [10] it was 0.814. For the same compound, the composite z-score in [12] stood at 0.188. Moreover, the z-score in assay [2] is -1.12 (inactive); in assay [3], -0.778 (inactive); in assay [4], -0.0989 (inactive); in assay [5] it was -0.105 (inactive); in assay [11], 1.09 (inactive); in assay [13] it was 1.36 (inactive). The z-score is 0.308 (inactive) in assay [14]; -0.329 (inactive) in assay [15]; 0.53 (inactive) in assay [16]; 0.534 in assay [17]; -0.967 (inactive) in assay [18]; -0.899 (inactive) in assay [19]. Besides, the z-score in assay [20] was -3.17.
